Of roughly 7,900 targets only a part is listed; those with a hit were picked by preference. About 0.6% of all pairs of compound and target were hits.
Key:
Test in all cases: log2 fold change, soluble protein after heating vs DMSO (PISA); higher = thermal stabilisation; K562 cells, 10 uM, 30 min; active = over 0.2 and 3.5 SD of the protein, either way, in both replicates (recomputed)
[1] = compound: COC1=CC=C(C=C1)CN2C=CC3=C2C=C(C=C3)C(=O)NO
Procedure, shortened: (§1)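 Quantification of soluble protein used TMTpro 16plex LC-MS/MS, with channel sums equalised. Samples were the supernatant after 21,000xg for 90 min of pooled aliquots from K562 cells (2×10^6 cells/mL) treated with 10 μM compound for 30 min, heated for 3 min over 48°C-58°C, and extracted in PBS with 0.5% NP-40 at 4°C. Values, from duplicates, describe thermal stability against control samples on a log2 fold-change scale.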

filanesib = compound: CON(C)C(=O)N1N=C(c2cc(F)ccc2F)S[C@@]1(CCCN)c1ccccc1 [filanesib]
Procedure, shortened: as §1

zotarolimus = compound: CO[C@H]1C[C@@H]2CC[C@@H](C)[C@@](O)(O2)C(=O)C(=O)N2CCCC[C@H]2C(=O)O[C@H]([C@H](C)C[C@@H]2CC[C@H](n3cnnn3)[C@H](OC)C2)CC(=O)[C@H](C)/C=C(\C)[C@@H](O)[C@@H](OC)C(=O)[C@H](C)C[C@H](C)/C=C/C=C/C=C/1C [zotarolimus]
Procedure, shortened: as §1

idasanutlin = compound: COc1cc(C(=O)O)ccc1NC(=O)[C@@H]1N[C@@H](CC(C)(C)C)[C@](C#N)(c2ccc(Cl)cc2F)[C@H]1c1cccc(Cl)c1F [idasanutlin]
Procedure, shortened: as §1

alisertib = compound: COc1cc(Nc2ncc3c(n2)-c2ccc(Cl)cc2C(c2c(F)cccc2OC)=NC3)ccc1C(=O)O [alisertib]
Procedure, shortened: as §1

[2] = compound: COc1cc2nc(-c3cc(F)ccc3O)nc(N[C@@H]3CNC[C@H]3C(C)(C)O)c2cc1OC
Procedure, shortened: as §1

gefitinib = compound: COc1cc2ncnc(Nc3ccc(F)c(Cl)c3)c2cc1OCCCN1CCOCC1 [gefitinib]
Procedure, shortened: as §1

[3] = compound: COc1cccc2cc(-c3nc([C@H]4CC[C@H](C(=O)O)CC4)n4ncnc(N)c34)[nH]c12
Procedure, shortened: as §1

lapatinib = compound: CS(=O)(=O)CCNCc1ccc(-c2ccc3ncnc(Nc4ccc(OCc5cccc(F)c5)c(Cl)c4)c3c2)o1 [lapatinib]
Procedure, shortened: as §1

pictilisib = compound: CS(=O)(=O)N1CCN(Cc2cc3nc(-c4cccc5[nH]ncc45)nc(N4CCOCC4)c3s2)CC1 [pictilisib]
Procedure, shortened: as §1

Measured: log2 fold change

SNRPB2 (UniProt P08579)
Sequence of UniProt P08579 (P08579 whole entry, looked up): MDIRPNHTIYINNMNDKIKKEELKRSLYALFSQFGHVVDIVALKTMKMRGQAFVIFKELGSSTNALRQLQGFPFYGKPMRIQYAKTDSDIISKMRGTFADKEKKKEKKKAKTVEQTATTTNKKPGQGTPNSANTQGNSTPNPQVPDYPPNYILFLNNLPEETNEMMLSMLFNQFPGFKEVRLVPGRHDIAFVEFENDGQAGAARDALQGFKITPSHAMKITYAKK
inactive: [1] -0.018 | filanesib 0.057 | zotarolimus -0.035 | idasanutlin 0.021 | alisertib -0.121 | [2] 0.047 | gefitinib -0.021 | [3] -0.006 | lapatinib -0.002 | pictilisib 0.006

SLC44A2 isoform 2 (UniProt Q8IWA5)
inactive: [1] 0.018 | filanesib 0.048 | zotarolimus -0.028 | idasanutlin 0.026 | alisertib -0.118 | gefitinib 0.002 | [3] 0.057 | pictilisib 0.13

TCERG1 (UniProt O14776)
inactive: [1] 0.104 | filanesib -0.008 | zotarolimus 0.025 | idasanutlin -0.087 | alisertib 0.043 | [2] 0.054 | gefitinib 0.073 | [3] -0.003 | lapatinib -0.036 | pictilisib 0

TIMM29 (UniProt Q9BSF4)
Sequence of UniProt Q9BSF4 (Q9BSF4 whole entry, looked up): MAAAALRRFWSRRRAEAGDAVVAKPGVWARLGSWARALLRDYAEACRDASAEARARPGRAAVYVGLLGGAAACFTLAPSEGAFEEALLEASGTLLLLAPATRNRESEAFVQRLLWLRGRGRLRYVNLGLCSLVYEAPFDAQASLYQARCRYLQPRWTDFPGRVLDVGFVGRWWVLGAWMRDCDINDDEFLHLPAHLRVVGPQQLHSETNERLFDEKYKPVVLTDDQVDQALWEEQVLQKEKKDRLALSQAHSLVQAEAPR
inactive: [1] -0.141 | filanesib 0.041 | zotarolimus -0.058 | idasanutlin -0.096 | alisertib 0.01 | [2] 0.021 | gefitinib 0.039 | [3] 0.073 | lapatinib 0.014 | pictilisib 0.051

STAT5B (UniProt P51692)
Sequence of UniProt P51692 (P51692 whole entry, looked up): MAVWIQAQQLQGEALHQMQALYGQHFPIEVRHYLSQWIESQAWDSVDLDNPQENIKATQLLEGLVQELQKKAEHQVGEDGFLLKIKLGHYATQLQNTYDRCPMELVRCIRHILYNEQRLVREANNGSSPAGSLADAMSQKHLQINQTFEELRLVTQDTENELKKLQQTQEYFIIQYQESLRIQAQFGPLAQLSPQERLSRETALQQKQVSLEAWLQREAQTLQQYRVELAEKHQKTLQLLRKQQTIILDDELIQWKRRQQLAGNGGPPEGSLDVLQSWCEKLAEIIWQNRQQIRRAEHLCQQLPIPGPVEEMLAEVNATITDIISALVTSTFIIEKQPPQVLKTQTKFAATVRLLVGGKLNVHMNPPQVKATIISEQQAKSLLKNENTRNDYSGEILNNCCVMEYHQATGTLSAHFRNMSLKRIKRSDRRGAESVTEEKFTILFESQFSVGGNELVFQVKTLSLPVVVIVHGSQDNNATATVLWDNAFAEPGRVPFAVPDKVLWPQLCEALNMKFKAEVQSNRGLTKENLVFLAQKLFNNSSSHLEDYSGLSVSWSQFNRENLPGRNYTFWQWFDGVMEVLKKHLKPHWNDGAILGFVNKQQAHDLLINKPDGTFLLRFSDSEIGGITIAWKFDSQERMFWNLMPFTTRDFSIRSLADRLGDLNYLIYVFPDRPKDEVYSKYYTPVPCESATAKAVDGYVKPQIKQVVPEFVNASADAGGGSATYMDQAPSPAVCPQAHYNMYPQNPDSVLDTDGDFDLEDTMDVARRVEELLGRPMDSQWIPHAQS
inactive: [1] 0.13 | filanesib -0.036 | zotarolimus 0.112 | idasanutlin 0.086 | alisertib -0.038 | [2] -0.115 | gefitinib 0.046 | [3] -0.094 | lapatinib 0.029 | pictilisib -0.148

SRSF9 (UniProt Q13242)
Sequence of UniProt Q13242 (Q13242 whole entry, looked up): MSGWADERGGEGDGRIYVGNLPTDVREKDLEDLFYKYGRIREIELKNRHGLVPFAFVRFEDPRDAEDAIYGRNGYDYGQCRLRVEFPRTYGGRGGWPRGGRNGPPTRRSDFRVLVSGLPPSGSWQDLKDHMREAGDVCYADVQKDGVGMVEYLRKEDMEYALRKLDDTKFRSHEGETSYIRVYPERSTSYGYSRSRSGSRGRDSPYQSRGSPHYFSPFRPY
inactive: [1] -0.088 | filanesib 0.378 | zotarolimus -0.026 | idasanutlin 0.297 | alisertib -0.118 | [2] -0.09 | gefitinib -0.068 | [3] -0.128 | lapatinib 0.155 | pictilisib -0.036

SRC isoform 2 (UniProt P12931)
inactive: [1] 0.197 | filanesib 0.229 | zotarolimus -0.123 | idasanutlin 0.119 | alisertib 0.01 | [2] 0.017 | [3] 0.219 | lapatinib 0.088 | pictilisib 0.113

STXBP2 isoform 3 (UniProt Q15833)
inactive: [1] 0.021 | filanesib 0.001 | zotarolimus -0.043 | idasanutlin 0.043 | alisertib -0.034 | [2] 0.045 | gefitinib 0.043 | [3] -0.066 | lapatinib 0.007 | pictilisib -0.091

SURF1 (UniProt Q15526)
inactive: [1] 0.053 | filanesib -0.032 | zotarolimus -0.008 | idasanutlin 0.025 | alisertib -0.098 | [2] -0.004 | gefitinib -0.055 | [3] 0.083 | lapatinib 0.058 | pictilisib 0.051

SSBP4 (UniProt Q9BWG4)
Sequence of UniProt Q9BWG4 (Q9BWG4 whole entry, looked up): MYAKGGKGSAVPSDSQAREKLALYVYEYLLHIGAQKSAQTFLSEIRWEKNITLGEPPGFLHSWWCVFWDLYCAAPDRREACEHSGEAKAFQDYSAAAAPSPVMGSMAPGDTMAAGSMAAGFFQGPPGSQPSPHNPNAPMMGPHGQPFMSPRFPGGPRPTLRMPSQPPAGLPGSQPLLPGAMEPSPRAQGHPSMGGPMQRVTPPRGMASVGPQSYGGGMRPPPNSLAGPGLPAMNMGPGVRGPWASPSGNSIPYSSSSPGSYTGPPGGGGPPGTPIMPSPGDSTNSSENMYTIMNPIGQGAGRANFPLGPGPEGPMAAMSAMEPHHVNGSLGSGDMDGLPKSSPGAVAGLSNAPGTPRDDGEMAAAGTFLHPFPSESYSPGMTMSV
inactive: [1] -0.065 | filanesib -0.601 | idasanutlin 0.122 | alisertib 0.018 | [2] 0.076 | gefitinib -0.001 | [3] 0.029 | lapatinib -0.145 | pictilisib 0.117

TBC1D2 (UniProt Q9BYX2)
inactive: idasanutlin 0.016 | alisertib -0.053 | [3] -0.211 | pictilisib -0.097

TAF6L (UniProt Q9Y6J9)
Sequence of UniProt Q9Y6J9 (Q9Y6J9 whole entry, looked up): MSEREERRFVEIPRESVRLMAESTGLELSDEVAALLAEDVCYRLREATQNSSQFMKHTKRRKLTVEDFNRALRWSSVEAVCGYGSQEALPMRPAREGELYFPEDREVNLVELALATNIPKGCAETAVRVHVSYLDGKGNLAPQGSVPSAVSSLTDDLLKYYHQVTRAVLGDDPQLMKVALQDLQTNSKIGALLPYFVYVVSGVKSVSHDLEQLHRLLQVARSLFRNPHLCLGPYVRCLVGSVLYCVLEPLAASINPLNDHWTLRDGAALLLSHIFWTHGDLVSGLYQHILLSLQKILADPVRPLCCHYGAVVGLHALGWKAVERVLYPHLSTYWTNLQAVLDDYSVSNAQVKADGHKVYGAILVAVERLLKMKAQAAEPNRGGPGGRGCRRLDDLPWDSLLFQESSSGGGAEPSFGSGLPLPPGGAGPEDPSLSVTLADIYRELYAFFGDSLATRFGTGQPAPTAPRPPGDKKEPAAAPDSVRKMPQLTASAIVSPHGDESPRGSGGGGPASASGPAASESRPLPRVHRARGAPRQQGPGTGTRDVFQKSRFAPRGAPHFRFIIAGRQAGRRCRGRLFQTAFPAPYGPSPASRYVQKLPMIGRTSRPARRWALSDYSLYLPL
inactive: filanesib 0.177 | zotarolimus 0.049 | idasanutlin 0.001 | alisertib -0.13 | [2] 0.166 | gefitinib 0.054 | [3] 0.038 | lapatinib -0.133 | pictilisib 0.166

SMIM20 isoform 2 (UniProt Q8N5G0)
Sequence of UniProt Q8N5G0 (Q8N5G0 whole entry, looked up): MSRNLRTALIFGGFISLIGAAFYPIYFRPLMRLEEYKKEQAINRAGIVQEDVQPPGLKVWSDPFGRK
inactive: filanesib 0.093 | zotarolimus -0.037 | idasanutlin 0.095 | alisertib -0.056 | [2] 0.024 | gefitinib 0.057 | [3] 0.091 | lapatinib -0.044 | pictilisib -0.044

SLC9A6 isoform 3 (UniProt Q92581)
Sequence of UniProt Q92581 (Q92581 whole entry, looked up): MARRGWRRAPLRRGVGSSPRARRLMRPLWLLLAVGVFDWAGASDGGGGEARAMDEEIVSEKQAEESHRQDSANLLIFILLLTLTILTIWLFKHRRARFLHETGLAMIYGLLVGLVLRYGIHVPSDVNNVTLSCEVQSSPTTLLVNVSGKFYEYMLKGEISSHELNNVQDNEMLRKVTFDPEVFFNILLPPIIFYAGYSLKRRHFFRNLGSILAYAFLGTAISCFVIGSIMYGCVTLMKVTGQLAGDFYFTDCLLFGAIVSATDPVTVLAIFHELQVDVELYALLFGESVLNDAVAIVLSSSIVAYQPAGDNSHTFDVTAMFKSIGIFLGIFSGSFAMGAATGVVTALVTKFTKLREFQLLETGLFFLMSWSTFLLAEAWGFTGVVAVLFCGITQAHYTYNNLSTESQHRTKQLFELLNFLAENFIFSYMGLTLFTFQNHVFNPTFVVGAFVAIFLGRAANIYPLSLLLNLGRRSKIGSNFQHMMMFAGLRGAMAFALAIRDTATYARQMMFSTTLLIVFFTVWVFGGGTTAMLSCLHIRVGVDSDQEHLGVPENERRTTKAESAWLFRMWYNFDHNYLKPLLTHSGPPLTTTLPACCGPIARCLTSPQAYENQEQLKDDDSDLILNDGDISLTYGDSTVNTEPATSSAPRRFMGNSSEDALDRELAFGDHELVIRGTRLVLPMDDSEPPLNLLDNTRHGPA
inactive: zotarolimus -0.051 | idasanutlin 0.098 | [2] 0.055 | lapatinib -0.072

SLC46A1 (UniProt Q96NT5)
inactive: zotarolimus -0.095 | idasanutlin -0.107 | pictilisib 0.061

SLC35B4 (UniProt Q969S0)
Sequence of UniProt Q969S0 (Q969S0 whole entry, looked up): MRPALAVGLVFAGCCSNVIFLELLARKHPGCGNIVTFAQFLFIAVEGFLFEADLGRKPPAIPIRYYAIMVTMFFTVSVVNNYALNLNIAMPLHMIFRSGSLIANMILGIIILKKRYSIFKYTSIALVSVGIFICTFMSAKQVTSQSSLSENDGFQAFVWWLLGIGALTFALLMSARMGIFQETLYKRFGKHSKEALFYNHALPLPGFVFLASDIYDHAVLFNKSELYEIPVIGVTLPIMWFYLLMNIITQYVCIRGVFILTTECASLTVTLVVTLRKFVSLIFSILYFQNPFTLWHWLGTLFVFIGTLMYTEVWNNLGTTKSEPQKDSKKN
inactive: [1] -0.076 | filanesib -0.119 | idasanutlin 0.027 | alisertib 0.032 | gefitinib 0.149 | [3] 0.076

SMPD4 isoform 2 (UniProt Q9NXE4)
inactive: [1] -0.011 | zotarolimus 0.043 | idasanutlin -0.16 | alisertib -0.117 | [2] -0.308 | [3] 0.003 | lapatinib 0.131 | pictilisib -0.108

SSBP4 (UniProt U3KPY3)
inactive: alisertib 0.023 | [3] 0.212

TM7SF2 (UniProt O76062)
Sequence of UniProt O76062 (O76062 whole entry, looked up): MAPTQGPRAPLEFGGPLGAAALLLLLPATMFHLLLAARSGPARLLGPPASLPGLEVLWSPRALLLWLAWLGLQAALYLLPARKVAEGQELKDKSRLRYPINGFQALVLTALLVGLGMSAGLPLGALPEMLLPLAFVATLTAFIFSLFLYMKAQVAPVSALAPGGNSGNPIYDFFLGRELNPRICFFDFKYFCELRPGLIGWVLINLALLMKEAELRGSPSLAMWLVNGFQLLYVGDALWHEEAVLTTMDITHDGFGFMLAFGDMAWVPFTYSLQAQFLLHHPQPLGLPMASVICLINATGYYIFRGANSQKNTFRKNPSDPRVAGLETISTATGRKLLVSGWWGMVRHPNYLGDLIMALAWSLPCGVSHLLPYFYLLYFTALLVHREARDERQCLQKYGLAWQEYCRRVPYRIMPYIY
inactive: filanesib -0.142 | zotarolimus -0.018 | [2] -0.143 | gefitinib 0.059 | lapatinib 0

SP2 (UniProt Q02086)
inactive: [1] -0.319 | filanesib 0.012 | idasanutlin 0.277

THAP9 (UniProt Q9H5L6)
Sequence of UniProt Q9H5L6 (Q9H5L6 whole entry, looked up): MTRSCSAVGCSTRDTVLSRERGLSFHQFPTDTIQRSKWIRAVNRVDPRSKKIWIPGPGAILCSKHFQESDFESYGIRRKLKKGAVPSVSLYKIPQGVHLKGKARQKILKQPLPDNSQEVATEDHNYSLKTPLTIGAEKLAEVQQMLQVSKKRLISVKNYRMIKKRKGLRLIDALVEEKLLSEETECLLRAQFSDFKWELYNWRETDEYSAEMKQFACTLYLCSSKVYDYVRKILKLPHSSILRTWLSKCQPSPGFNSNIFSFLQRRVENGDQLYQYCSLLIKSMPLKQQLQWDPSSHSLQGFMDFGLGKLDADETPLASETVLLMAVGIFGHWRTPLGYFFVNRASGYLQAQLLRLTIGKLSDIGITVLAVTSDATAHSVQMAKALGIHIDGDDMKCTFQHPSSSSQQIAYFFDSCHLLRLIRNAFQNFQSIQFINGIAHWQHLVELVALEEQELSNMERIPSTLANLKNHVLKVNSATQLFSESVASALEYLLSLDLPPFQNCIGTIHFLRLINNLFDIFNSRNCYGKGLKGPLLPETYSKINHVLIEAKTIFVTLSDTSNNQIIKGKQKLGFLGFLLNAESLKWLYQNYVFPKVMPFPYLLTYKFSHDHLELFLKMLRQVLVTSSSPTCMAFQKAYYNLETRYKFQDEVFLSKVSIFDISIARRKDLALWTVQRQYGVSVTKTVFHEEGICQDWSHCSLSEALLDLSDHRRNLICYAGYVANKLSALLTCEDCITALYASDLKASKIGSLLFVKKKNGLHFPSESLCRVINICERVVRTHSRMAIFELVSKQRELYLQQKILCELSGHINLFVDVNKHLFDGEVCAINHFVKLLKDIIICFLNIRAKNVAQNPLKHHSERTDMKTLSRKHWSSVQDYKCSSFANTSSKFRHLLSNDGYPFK
inactive: [1] 0.434 | zotarolimus -0.139 | idasanutlin 0.008 | alisertib -0.068 | gefitinib -0.142 | [3] 0.011

Reference: the supplement of paper PMC10849652
